Test [1] can be described thus: inhibitors of TNFa-induced NFkB p65 translocation, primary screen, imaging, HUVEC, MLSMR starter and 10KST1 sets (AID 438;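 active = inhibition above 20% together with a positive visual image hit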;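 note: compound added about 3h40 before a 20 min TNFalpha stimulation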;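 for inhibition: signal is the nuclear over cytoplasmic p65 intensity ratio per well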). Particulars: HUVEC TNFa-induced p65 nuclear translocation; cell count: measured here: nuclei count (cytotoxicity indicator), at 2.08 µM; inhibition: at 2 µM, stronger effect = higher value, 0% TNFa-plus-vehicle, 100% no-TNFa wells.
A short description of test [2]: inhibitors of mutant huntingtin aggregation, primary screen, imaging, exon1htt(103Q)mCFP cells, high-content imaging (AID 483;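 active = visual image review flags a hit and inhibition of aggregation exceeds 20%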;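 note: compound exposure lasted 3 days before fixation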;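 for nuclei count: percent of the per-plate median nuclei count of sample wells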). Particulars: exon1htt(103Q)mCFP cell line, aggregate imaging, at 2 µM; inhibition of aggregation: stronger effect = higher value; nuclei count: measured here: cell count, toxicity.
Test [3] in a line: inhibitors of E-selectin induction by TNFa, primary screen, imaging, HUVEC, immunofluorescence, MLSMR starter and 10KST1 sets (AID 487;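 active = visually confirmed hit in the image check and inhibition above 20%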;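 for inhibition: signal is fraction of cell area covered by stained E-selectin grains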;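 for nuclei count: 100% = median nuclei count of all wells on the same plate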). The note with it: HUVEC TNFalpha-induced E-selectin immunofluorescence imaging, at 2 µM; inhibition: stronger effect = higher value; nuclei count: measured here: cell number, toxicity.
In test [4] the target is Voltage-gated potassium channel subunit beta-2 (Rattus norvegicus) (UniProt P62483). The test is described as follows: KvBeta enzyme negative modulators, primary screen, biochemical, NADPH fluorescence (AID 622;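 active = fluorescence slope higher than the sample average by over 3 SD, cut at about -0.22 in these data, passing the limit was not always enough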;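 note: slope of raw intensity against log time taken from 70 to 1610 s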). Particulars: recombinant KvBeta, 4-cyanobenzaldehyde reduction, at 10 µM, stronger effect = higher value.
Chain of Voltage-gated potassium channel subunit beta-2 (Rattus norvegicus) (P62483 whole entry, looked up): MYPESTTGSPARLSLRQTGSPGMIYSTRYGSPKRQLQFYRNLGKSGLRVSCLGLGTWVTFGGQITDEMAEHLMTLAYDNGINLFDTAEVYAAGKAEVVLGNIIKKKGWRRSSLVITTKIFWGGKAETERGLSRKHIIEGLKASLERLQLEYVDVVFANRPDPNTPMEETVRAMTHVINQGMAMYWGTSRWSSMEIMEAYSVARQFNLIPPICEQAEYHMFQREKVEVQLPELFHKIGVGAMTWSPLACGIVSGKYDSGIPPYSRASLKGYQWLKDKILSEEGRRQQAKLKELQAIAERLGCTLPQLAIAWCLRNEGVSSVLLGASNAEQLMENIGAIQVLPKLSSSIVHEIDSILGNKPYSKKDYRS
Test [5] shares this target. Briefly: KvBeta positive modulators, primary screen, biochemical, NADPH fluorescence (AID 623;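 active = NADPH fluorescence slope more negative than the mean of all samples by about 3 SD, 99.7% confidence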;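 note: fluorescence intensity change per second fitted from 20 to 320 s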). Particulars: Recombinant KvBeta, NADPH fluorescence decrease slope, 10 min; at 10 µM; stronger effect = lower value.
The target in test [6] is Alpha-2C adrenergic receptor (Homo sapiens) (UniProt P18825). Briefly: modulators of alpha2C/GIRK thallium flux, primary screen, cell-based, HEK293 alpha2C/GIRK1/2 (AID 624;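 active = fluorescence slope after compound addition differing from the mean of all screened samples at 99.7% confidence, in either direction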;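 note: slope of fluorescence ratio to pre-addition baseline per second over 15 to 24 s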). The note with it: thallium flux BTC fluorescence, at 10 µM, actives lie on both sides.
Chain of Alpha-2C adrenergic receptor (Homo sapiens) (P18825 whole entry, looked up): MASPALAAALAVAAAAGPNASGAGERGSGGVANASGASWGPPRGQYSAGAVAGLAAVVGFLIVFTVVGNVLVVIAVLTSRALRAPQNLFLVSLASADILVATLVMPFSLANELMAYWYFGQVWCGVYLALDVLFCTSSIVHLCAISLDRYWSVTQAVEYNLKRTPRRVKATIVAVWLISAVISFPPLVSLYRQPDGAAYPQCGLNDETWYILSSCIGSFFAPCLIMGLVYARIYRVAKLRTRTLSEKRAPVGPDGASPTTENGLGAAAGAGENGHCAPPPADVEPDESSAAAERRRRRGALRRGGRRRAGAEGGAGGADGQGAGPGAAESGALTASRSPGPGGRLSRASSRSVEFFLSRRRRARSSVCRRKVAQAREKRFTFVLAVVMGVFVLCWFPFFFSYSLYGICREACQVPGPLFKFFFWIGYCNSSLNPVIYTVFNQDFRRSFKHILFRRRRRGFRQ
A short description of test [7]: inhibitors of Sendai virus-induced IRF3 signaling, primary screen, TLR/RLR signaling modifier project, cell-based, Sendai virus stimulus, luciferase, 10K MLSCN set (AID 602276;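 active = inhibition at or above 50% at 10 µM; inactive = inhibition below 50%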;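 note: firefly luciferase from ISG56 promoter only with Renilla not read in this screen; 0% = Sendai virus plus DMSO and 100% = medium plus DMSO without virus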). Particulars: HEK293 RL24 IRF3 luciferase reporter, at 10 µM, stronger effect = higher value.
The nature of test [8]: inhibitors of poly I:C-induced TLR3 signaling, primary screen, cell-based, poly I:C stimulus, luciferase, 10K MLSCN set (AID 602277). The note with it: HEK293-TLR3 RL24 IRF3 luciferase reporter, at 10 µM, stronger effect = higher value.

By inhibition is commonly meant the drop in the measured response relative to a control, in per cent.

Calls of active or inactive are those of the source.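 Rule for the calls, unless noted: active = inhibition of the reporter signal at or above 50%; inactive = inhibition below 50%.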

Regarding `Cc1cccnc1NC(=O)CCCN1C(=O)c2ccccc2C1=O`, the cell count in test [1] is 366. Besides, the inhibition is 1.7% (inactive) in test [1], -32.4% (inactive) in test [3], 11.3% (inactive) in test [7] and 10.4% (inactive) in test [8]. For the same molecule, the inhibition of aggregation in test [2] was -11.4% (inactive). For the same molecule, the nuclei count in test [2] turned out to be 102%; in test [3], 87.7%. In addition, the fluorescence slope in test [4] was -0.409 (inactive). Moreover, the NADPH fluorescence slope in test [5] is -6.3e-05 (inactive). Besides, the slope in test [6] was 0.00485 (inactive).

For the molecule `Cc1nnc(C)c2c(C)n(Cc3ccc4c(c3)OCO4)c(C)c12`, the cell count in test [1] came to 679. Besides, the inhibition in test [1] is 6.2% (inactive); in test [3] it was -8.3% (inactive); in test [7] it was -9.5% (inactive); in test [8] it was -7.65% (inactive). Besides, the inhibition of aggregation in test [2] is 4.3% (inactive). Moreover, the nuclei count in test [2] was 74.3%; in test [3], 95.8%. The fluorescence slope in test [4] was -0.517 (inactive). Further, in test [5], the NADPH fluorescence slope was 4.5e-06 (inactive). The slope in test [6] was 0.0037 (inactive).

With `CC(=O)N(CCN(C(C)=O)c1ccccc1)c1ccccc1`, the cell count in test [1] amounted to 448. The inhibition in test [1] was -1.1% (inactive); in test [3] it was 12.5% (inactive); in test [7], 13.8% (inactive); in test [8], 17.2% (inactive). Further, in test [2], the inhibition of aggregation was 4% (inactive). Further, the nuclei count in test [2] came to 80.2%; in test [3] it was 88.5%. The fluorescence slope in test [4] is -0.454 (inactive). In test [5], the NADPH fluorescence slope is 7e-05 (inactive). In test [6], the slope was 0.00518 (inactive).

On to `CCOc1ccc(NC(=O)CC2NCCNC2=O)cc1` (centres undefined), for which the cell count in test [1] was found to be 738. The inhibition in test [1] was -10.9% (inactive); in test [3], -39.4% (inactive); in test [7] it was 9.27% (inactive); in test [8] it was 13.9% (inactive). Also, in test [2], the inhibition of aggregation is -1.6% (inactive). Moreover, the nuclei count in test [2] came out at 126%; in test [3], 99.2%. Besides, in test [4], the fluorescence slope is -0.302 (inactive). In addition, in test [5], the NADPH fluorescence slope was -7e-05 (inactive). Further, the slope in test [6] was 0.00573 (inactive).

On to `O=C(CC(SCCO)c1ccc2c(c1)OCO2)c1ccco1` (centres undefined), for which, in test [1], the cell count is 538. In addition, the inhibition in test [1] is -10.2% (inactive); in test [3] it was -60.6% (inactive); in test [7], -31.1% (inactive); in test [8] it was -69.6% (inactive). For the same molecule, the inhibition of aggregation in test [2] was -17.3% (inactive). The nuclei count in test [2] is 114%; in test [3], 128%. In test [4], the fluorescence slope was -0.602 (inactive). For the same molecule, the NADPH fluorescence slope in test [5] is -5.3e-06 (inactive). The slope in test [6] is 0.00625 (inactive).

For `CCOCCc1nnc(NC(=O)c2ccc(OC)c(OC)c2)s1`, in test [1], the cell count worked out at 578. The inhibition was 9.1% (inactive) in test [1], -94.6% (inactive) in test [3], 14.1% (inactive) in test [7] and 20% (inactive) in test [8]. Besides, the inhibition of aggregation in test [2] is -18.6% (inactive). In addition, the nuclei count in test [2] is 97.6%; in test [3], 154%. Further, in test [4], the fluorescence slope was -0.515 (inactive). In test [5], the NADPH fluorescence slope is -4.8e-05 (inactive). In addition, the slope in test [6] is 0.00549 (inactive).

As for `CCOc1cc(NC(=O)c2ccco2)c(OCC)cc1NC(=O)CCc1ccc(OC)cc1`, the cell count in test [1] came out at 630. Besides, the inhibition in test [1] is -0.7% (inactive); in test [3], 23.6% (inactive); in test [7], -0.546% (inactive); in test [8], -4.67% (inactive). Also, the inhibition of aggregation in test [2] is -13.7% (inactive). The nuclei count stood at 109% in test [2] and 102% in test [3]. Also, in test [4], the fluorescence slope is -0.513 (inactive). Besides, in test [5], the NADPH fluorescence slope was -6.7e-06 (inactive). Besides, in test [6], the slope is 0.00426 (inactive).

For the molecule `Nc1ncnc2nc(Sc3ccc(Cl)cc3)[nH]c12`, the cell count in test [1] was 645. For the same molecule, the inhibition in test [1] was -8.5% (inactive); in test [3], -12.5% (inactive); in test [7], 10.1% (inactive); in test [8] it was 12.5% (inactive). For the same molecule, the inhibition of aggregation in test [2] was -5.4% (inactive). For the same molecule, the nuclei count in test [2] and in test [3] was 108% throughout. The fluorescence slope in test [4] is -0.555 (inactive). The NADPH fluorescence slope in test [5] is -6.5e-06 (inactive). In test [6], the slope was 0.00627 (inactive).

Consider `CC1CCCCC1NC(=O)c1ccc(N2CCCC2=O)cc1` (centres undefined), for which, in test [1], the cell count is 536. For the same molecule, the inhibition in test [1] was -21.7% (inactive); in test [3], -20.8% (inactive); in test [7], 5.47% (inactive); in test [8] it was -5.67% (inactive). In addition, the inhibition of aggregation in test [2] is -20.5% (inactive). For the same molecule, the nuclei count in test [2] is 142%; in test [3] it was 103%. The fluorescence slope in test [4] was -0.51 (inactive). Further, the NADPH fluorescence slope in test [5] was 3.4e-05 (inactive). The slope in test [6] was 0.00599 (inactive).

As to `Nn1c(SCc2csc(-c3ccccc3)n2)nnc1-c1cccs1`, the cell count in test [1] came out at 387. The inhibition in test [1] is -14% (inactive); in test [3], -37.9% (inactive); in test [7], 31% (inactive); in test [8], 30.9% (inactive). Also, in test [2], the inhibition of aggregation is -10.8% (inactive). Further, the figures for the nuclei count in test [2] and in test [3] were 93.3% and 116%, respectively. The fluorescence slope in test [4] was -0.454 (inactive). Moreover, the NADPH fluorescence slope in test [5] was -7.1e-06 (inactive). Moreover, in test [6], the slope was 0.00728 (inactive).

Take `CCC1CCCCN1C(=O)C1CC(c2cc(Cl)c(OC)cc2OC)=NO1` (centres undefined): in test [1], the cell count amounted to 411. Moreover, the inhibition in test [1] is 6.8% (inactive); in test [3], -8.7% (inactive); in test [7], -1.49% (inactive); in test [8], -30.3% (inactive). For the same molecule, the inhibition of aggregation in test [2] was 1.6% (inactive). The nuclei count in test [2] amounted to 108%; in test [3], 168%. Also, in test [4], the fluorescence slope was -0.504 (inactive). For the same molecule, the NADPH fluorescence slope in test [5] is 2e-05 (inactive). Besides, the slope in test [6] is 0.00725 (inactive).

Take `Cc1ccc(C)c(NS(=O)(=O)c2ccc(NC(=O)c3ccco3)cc2)c1`: the cell count in test [1] stood at 476. Further, the inhibition in test [1] is 13.3% (inactive); in test [3] it was -15.1% (inactive); in test [7], 0.316% (inactive); in test [8], 11.1% (inactive). Moreover, the inhibition of aggregation in test [2] is 4.7% (inactive). In addition, the nuclei count in test [2] stood at 111%; in test [3], 109%. The fluorescence slope in test [4] is -0.335 (inactive). In test [5], the NADPH fluorescence slope is -3.2e-05 (inactive). For the same molecule, the slope in test [6] was 0.00608 (inactive).

On to `Cc1cc(C)n(C2=NS(=O)(=O)c3ccccc32)n1`, for which the cell count in test [1] turned out to be 343. The inhibition in test [1] was -2.4% (inactive); in test [3] it was 70.9% (active); in test [7] it was -8.5% (inactive); in test [8] it was -27.5% (inactive). Besides, the inhibition of aggregation in test [2] is 7.1% (inactive). Also, the nuclei count in test [2] was 92%; in test [3], 78.2%. In addition, the fluorescence slope in test [4] is -0.576 (inactive). Besides, the NADPH fluorescence slope in test [5] was -1.6e-05 (inactive). Moreover, the slope in test [6] is 0.00396 (inactive).

Regarding `COc1ccc(Cl)cc1-c1n[nH]c(=S)o1`, the cell count in test [1] came to 546. In addition, the inhibition in test [1] was 8.2% (inactive); in test [3] it was -86.8% (inactive); in test [7] it was 20.2% (inactive); in test [8], 23.5% (inactive). In test [2], the inhibition of aggregation is -5.3% (inactive). Moreover, the nuclei count turned out to be 104% in test [2] and 111% in test [3]. Moreover, in test [4], the fluorescence slope was -0.378 (inactive). The NADPH fluorescence slope in test [5] is -3.6e-05 (inactive). In test [6], the slope is 0.00602 (inactive).

(Values after PubChem BioAssay.)
